For 93 compounds, inhibition results are on record in PubChem BioAssay AID1861 (The Scripps Research Institute Molecular Screening Center, 2009).

Values joined by “and” are separate entries in the source; they are usually repeats but may differ in a detail not shown here. Identical values can stand only once. Screen size: about 290,000 compounds; about 3,100 (1.1%) were called active. Cut-off read from the data, not from the text of the source: active = inhibition above about 16% (passing the limit was not always enough); inactive = the rest. Only a selection was taken, and actives are over-represented in it overall. Some compounds were tested as several samples or in several runs, with calls that do not always agree. Where a SMILES comes first, the peptide text is derived from it. [ ]: non-standard residue; d: D form. The star is where a group is joined. ξ: configuration not given here. Cbz = O=C(OCc1ccccc1)*; ξL = CC(C)CC(N)C(=O)O; ξP = O=C(O)C1CCCN1

The assay deals with Neuropeptides B/W receptor type 1 (Homo sapiens) (UniProt P48145). Briefly: GPR7 receptor antagonists, primary screen, cell-based, fluorescence, single concentration (AID 1861).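 Note: cells stimulated with the agonist NPW; 0% = agonist with vehicle and 100% = vehicle without agonist.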 The note with it: GPR7-expressing cells, fluorescence antagonist assay; at 4.4 µM; stronger effect = higher value.
Neuropeptides B/W receptor type 1 (Homo sapiens), sequence (P48145 whole entry, looked up): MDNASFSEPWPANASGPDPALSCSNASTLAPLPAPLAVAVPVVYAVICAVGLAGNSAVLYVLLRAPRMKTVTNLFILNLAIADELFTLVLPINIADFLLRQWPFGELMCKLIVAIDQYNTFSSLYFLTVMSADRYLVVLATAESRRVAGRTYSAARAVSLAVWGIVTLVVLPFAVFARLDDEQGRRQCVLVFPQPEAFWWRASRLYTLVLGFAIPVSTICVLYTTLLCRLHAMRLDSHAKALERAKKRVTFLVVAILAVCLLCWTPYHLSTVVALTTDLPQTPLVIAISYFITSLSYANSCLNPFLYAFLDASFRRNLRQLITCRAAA
For orientation: inhibition means the drop in the measured response relative to a control, in per cent. Take `CN(C)/C=N/c1cc(=O)n(C)c(=O)n1CC1CC1`: the inhibition was -1.62% (inactive).
With `COc1cccc(N2CCN(c3ccc4nnc(CCC(=O)N5CCN(C)CC5)n4n3)CC2)c1` the figure was -14.2% (inactive); with `Cc1ccc(C)c(SCc2nc3sc(C(=O)O)c(C)c3c(=O)[nH]2)c1`, -16.9% (inactive).
With `CCOc1ccc(C(CC(=O)O)NC(=O)Cc2ccccc2)cc1OC` (stereo not drawn) the figure was -15.8% (inactive); with `Cc1ccc(C(=O)C[n+]2cc(-c3ccccc3)n3c2CCCCC3)cc1`, 16.2% (inactive) and 28.1% (active).
With `CCOc1ccc(NC(=O)CN2CCN(CC(=O)Nc3ccc(OC)cc3)CC2)cc1` the figure was 2.08% (inactive); with `CCN(CC)CCN(C(=O)c1ccc(S(=O)(=O)N2CCOCC2)cc1)c1nc2cc3c(cc2s1)OCCO3`, -11.1% (inactive).
With `Cc1cccc(NC(=O)COC(=O)CCc2ccccc2)c1C`, the inhibition was -16.3% (inactive).
With `COc1cccc(/C=C2/SC(=S)N(CC(=O)NC3C=CS(=O)(=O)C3)C2=O)c1` (stereo not drawn) the figure was -2.21% (inactive).
With `CCNC(=O)c1cnn(-c2ccccc2)c1-c1ccccc1` the figure was -4.37% (inactive); with `COc1ccc(C)cc1NC(=O)NCc1ccccn1`, -18.5% (inactive).
With `COc1ccccc1CNC(=O)c1ccc(N(C)S(=O)(=O)c2ccc(C)cc2)cc1` the figure was -3.56% (inactive); with `COc1ccc(C(C(O)C(=O)c2c[nH]c3ccccc23)N2CCN(c3ccccc3)CC2)cc1` (stereo not drawn), 25.7% (active); with `COc1cccc(/C=N/Nc2ccc(Cl)nn2)c1`, -14.8% (inactive).
On to `CN(Cc1ccccc1)C(=O)c1ccc(NC2=NC3CS(=O)(=O)CC3S2)cc1` (stereo not drawn), for which the inhibition is -12.5% (inactive).
With `Clc1ccc(-c2cc(-c3ccccn3)on2)c(Cl)c1` the figure was -1.76% (inactive); with `Cc1ccc(NC(=S)N(CCN2CCCCC2)Cc2ccco2)cc1C`, 0.11% (inactive); with `Cc1ccc(NC(=O)CSc2nc(CSc3ccc(C)cc3)cc(=O)[nH]2)cc1`, -13.7% (inactive).
With `COc1ccccc1C(c1nnnn1C(C)(C)C)N1CCN(Cc2ccccc2)CC1` (stereo not drawn) the figure was 10.7% (inactive); with `CN1CCN(CCNC(=O)Nc2ccc([N+](=O)[O-])cc2)CC1`, 1.21% (inactive).
With `Cc1cc(OCc2ccc(C(=O)Nc3ccc(C(=O)O)cc3)o2)ccc1Cl` the figure was 38% (active).
Consider `Cc1ccc(-c2c[n+](CC(=O)Nc3ccccc3)c3n2CCC3)cc1`, for which the inhibition was -3.52% (inactive).
With `O=C(COC(=O)c1ccccc1SCC(=O)NC1CCCCC1)NC1CCCCC1` the figure was 4.41% (inactive).
With `O=C(Nc1ccccc1F)c1ccc2c(c1)OCO2` the figure was 30.2% (active).
With `Cc1cc2nc(SCCN3CCOCC3)[nH]c2cc1C` the figure was 3.59% (inactive); with `CCOc1ccc(NC(=O)CC2NCCNC2=O)cc1` (stereo not drawn), -18.5% (inactive); with `CC(C)CC(NC(=O)C1CCCN1C(=O)[C@@H](C)NC(=O)OCc1ccccc1)C(=O)NCC(N)=O` (stereo partly drawn) (Cbz-[dA][ξP][ξL]G-NH2), 2.31% (inactive).
Consider `COc1ccc(OC)c(C(c2nnnn2C(C)(C)C)N2CCc3ccccc3C2)c1` (stereo not drawn), for which the inhibition was 24% (active).
With `COc1cc(C(=O)NCc2cc3cc(Cl)ccc3n2C)cc(OC)c1OC` the figure was -5.99% (inactive); with `COc1ccc(-n2nc(C(=O)NCC(=O)N3CCN(c4ccccc4OC)CC3)c3ccccc3c2=O)c(OC)c1`, 1.21% (inactive); with `N=c1n(CCc2ccccc2)c2ccccc2n1Cc1ccccc1F`, 21.8% (active).
With `CCOC(=O)C1(CCOC)CCN(Cc2cc3ccccc3s2)CC1` the figure was -2.08% (inactive); with `O=C1CCN(Cc2ccc([N+](=O)[O-])cc2)CCN1[C@H](CO)Cc1ccccc1`, 0.55% (inactive).
With `O=[N+]([O-])c1ccc(N(CCO)Cc2ccccc2)c([N+](=O)[O-])c1` the figure was 23.9% (active); with `CCC(C(=O)OCC(=O)Nc1ccc(C(=O)Nc2ccc(OC)cc2)cc1)c1ccccc1` (stereo not drawn), 0.99% (inactive); with `Cc1cc(NC(=O)CSc2nnc(Nc3ccccc3F)s2)no1`, -3.75% (inactive).
Turning to `O=C(COc1ccc([N+](=O)[O-])cc1)Nc1cccc(C(=O)Nc2ccccc2C(=O)O)c1`, the inhibition is -9.29% (inactive).
With `Cc1cc(-c2ccccc2)n2nc(C)c(-c3ccccc3)c2n1` the figure was -10.5% (inactive); with `COc1ccc(C(=O)Nc2ccc(NC(=O)C(C)C)nc2)cc1`, 19.8% (inactive); with `O=C(COc1ccc([N+](=O)[O-])cc1)Nc1ccc(N2CCCC2)cc1`, -6.84% (inactive).
With `Cc1cccc(-n2c(SCC(=O)Nc3cccc(S(=O)(=O)NC4=NCCCCC4)c3)nc3ccccc3c2=O)c1C` the figure was 27.4% (active).
With `O=C(CN1C(=O)S/C(=C\c2ccccc2F)C1=O)NCCCn1ccnc1` the figure was -12% (inactive).
With `Cc1ccc2nc(C)c3c(c2c1)N(c1ccccc1)CC3`, the inhibition is 36.7% (active).
With `O=C(Cc1cccs1)NCc1cccc(C(F)(F)F)c1` the figure was 5.08% (inactive).
With `Cc1ccc(S(=O)(=O)CC(=O)Nc2c(C)n(C)n(-c3ccccc3)c2=O)cc1` the figure was 1.37% (inactive); with `S=C(NCCC1=CCCCC1)Nc1ccccc1`, 8.55% (inactive).
With `CC(Oc1cccc(Cl)c1)C(=O)NC1CC(C)(C)NC(C)(C)C1` (stereo not drawn) the figure was -7.54% (inactive).
As for `CC(=O)Nc1ccc(S(=O)(=O)NCC2CCC(C(=O)NCCc3ccccc3)CC2)cc1` (stereo not drawn), the inhibition is -13.4% (inactive).
With `CC(=O)N1CCCc2cc(S(=O)(=O)N3CCCC(C(=O)NCc4ccc(Cl)cc4)C3)ccc21` (stereo not drawn) the figure was 0.31% (inactive); with `O=C(COc1ccccc1)NCc1ccc2c(c1)OCO2`, 26% (active); with `CN(Cc1c(F)cccc1Cl)S(=O)(=O)c1cccs1`, -1.36% (inactive).
On to `Nc1nnn(CC(=O)N/N=C/c2ccc(O)cc2)n1`, for which the inhibition was 5.08% (inactive).
With `CC(=O)Nc1ccc(NC(=O)CS(=O)(=O)c2cn(CC(=O)N3CCCCC3)c3ccccc23)cc1` the figure was -0.17% (inactive); with `CCc1nc(Nc2ccc(NC(C)=O)cc2)c2oc3ccccc3c2n1`, -6.65% (inactive).
With `CCc1ccc2nc(N(CCCN(C)C)C(=O)c3ccc4c(c3)OCCO4)sc2c1` the figure was 22.4% (active); with `CCOC(=O)CNC(=O)/C=C/c1c(Cl)cccc1Cl`, 10.2% (inactive); with `CCCCCc1ccc(-c2cn(Cc3ccc4ccccc4c3)nn2)cc1`, 2.3% (inactive).
Take `Cc1ccccc1CN1C(=O)c2ccccc2Sc2ccc(C(=O)NCCCN3CCOCC3)cc21`: the inhibition was 24.2% (active).
With `COc1cc2ccccc2cc1C(=O)Nc1ccc(NC(=O)c2cccs2)cc1` the figure was -3.15% (inactive).
With `O=C(NCCN1CCOCC1)c1ccc(/C=C2\Sc3ccccc3N(Cc3ccc(F)cc3)C2=O)cc1` the figure was 4.73% (inactive); with `CCCNC(=O)C(=O)Nc1cc2c3c(c1)CCC(=O)N3CCC2`, -11.2% (inactive).
With `CCN(CC)S(=O)(=O)c1ccc(N2CCN(C)CC2)c(NC(=O)Nc2ccccc2F)c1` the figure was 6.45% (inactive); with `O/N=C(\C[n+]1ccccc1)c1ccc(Br)cc1`, 5.69% (inactive).
As for `CCCC(C)c1nnc(NC(=O)C2CC(=O)N(c3ccc(OCC)cc3)C2)s1` (stereo not drawn), the inhibition is 0.56% (inactive).
On to `COc1cccc(CNc2nc(C(F)(F)F)nc3ccccc23)c1`, for which the inhibition is -8.14% (inactive).
With `O=C(CN1C(=O)NC2(CCCC2)C1=O)Nc1ccc(F)c(F)c1F` the figure was 11.1% (inactive); with `CCc1c(C)nc2c(-c3ccccc3)c(C)nn2c1Nc1ccc(NC(C)=O)cc1`, 27.4% (active); with `Nc1nc(NCc2ccccc2)n(-c2ccccc2)n1`, -7.72% (inactive).
With `O=C(COc1ccc(Cl)cc1Cl)NCCCNC(=O)c1cnccn1` the figure was -1.6% (inactive); with `CCCC(=O)Nc1ccc(Cl)c(NC(=O)c2ccc(Br)o2)c1`, -14% (inactive).
With `COc1cccc(-c2cc(C(=O)N3CCN(c4ccccc4OC)CC3)no2)c1` the figure was -15.8% (inactive).
In the case of `O=C1CCC([N+](=O)[O-])C(c2ccccc2Br)N1` (stereo not drawn), the inhibition is -13.4% (inactive).
On to `Cn1cc([N+](=O)[O-])c(C(=O)Nc2cnn(Cc3ccc(F)cc3)c2)n1`, for which the inhibition is -7.64% (inactive).
With `CCC(C(=O)Nc1ccc(C(C)C)cc1)c1ccccc1` (stereo not drawn) the figure was 55.6% (active); with `Cc1c(CCO)c(=O)n(-c2ccccc2)n1S(=O)(=O)c1ccc(F)cc1`, 33% (active); with `O=C(Nc1cccc(Cl)c1)c1cc([N+](=O)[O-])ccc1N1CCN(CCO)CC1`, 6.31% (inactive).
With `Cc1cc(C(=O)NCCc2ccc(Cl)cc2)c(C)o1`, the inhibition was -6.42% (inactive).
With `COc1ccc(NC(=O)C2CCC(CNS(=O)(=O)c3csc(C(N)=O)c3)CC2)cc1OC` (stereo not drawn) the figure was 24.1% (active); with `Cc1ccc(C)c(C(=O)N2CCC(n3nccc3NC(=O)C3CC3)CC2)c1`, -10.3% (inactive); with `Cc1cccc(N2CCN(C(=O)c3cc4c(=O)[nH]c5ccccc5c4n3C)CC2)c1C`, -11.3% (inactive).
With `Cc1cc(-n2nc(C)cc2C)n2nc(C)c(-c3ccccc3)c2n1` the figure was -6.35% (inactive); with `C=C(C)C(=O)Nc1cccc(C(C)=O)c1`, -8.07% (inactive).
Regarding `COc1ccc(CC(=O)Nc2cc(S(=O)(=O)N3CCCCC3)ccc2N2CCN(C)CC2)cc1`, the inhibition was 19.6% (active).
With `COc1ccccc1C(=O)N/C(=C/c1ccco1)C(=O)Nc1ccc(C(=O)O)cc1` the figure was 0.36% (inactive); with `CCN(CC)CCn1cnc2c1c(=O)[nH]c(=O)n2Cc1ccccc1`, -8.02% (inactive).
Turning to `CC(=O)Nc1cccc(Nc2nc(-c3cccs3)nc3ccccc23)c1`, the inhibition was -8.63% (inactive).
With `CN(CC(=O)NCCc1ccccn1)S(=O)(=O)c1ccc(Cl)cc1` the figure was -4.58% (inactive); with `CC1CN(C(=O)CCC(=O)NCCCN2CCC(Cc3ccccc3)CC2)c2cc(Cl)ccc2O1` (stereo not drawn), 25.7% (active).
With `CCN(CCn1cccn1)Cc1nc(-c2ccc(C(=O)OC)cc2)no1` the figure was 9.06% (inactive); with `COc1ccc(C(=O)NC(=S)N2CCCCC2c2cccnc2)cc1OC` (stereo not drawn), -2.66% (inactive).
With `CC(NCc1ccccc1OC1CCCC1)c1ccccc1` (stereo not drawn) the figure was 30.2% (active); with `O=C(O)CN1CCN(C(c2ccccc2)c2ccccc2)CC1`, -8.01% (inactive); with `Cc1nn(Cc2ccccc2)c(Cl)c1C(=O)OC1CCOC1=O` (stereo not drawn), -6.27% (inactive).
